# Rab9 prom act: activators of Rab9 promoter | Huh7 Rab9 promoter-luciferase reporter, luminescence, 24 h | 2.8% of 320,000 active | AID 485297 | Potency, µM (highest dose often 9.22 µM), inactives show at the top dose activation, negative = inhibition, most hits filed as activators; further: % of control where 0% means no effect; nearly all actives have a fitted effect of over 60% in size
#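 Luminescence from Amplite-detected luciferase (10 minutes, ambient) reports Rab9 promoter activation. Before that, stable Rab9-luciferase Huh7 cells (1500/well, reduced-serum OP-MEM I plus 10% FBS) were exposed to compound for 24 hours at 37C.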
# NPC1 prom act: NPC1 promoter activation. Potency, µM (titrated, usually from 9.22 µM), for inactives: at the top dose activation, usual class: activators. 2.4% of 320,000 active. Huh7 NPC1 promoter luciferase reporter, 24 h; further: % of control where 0% means no effect; nearly all actives have a fitted effect of over 60% in size
#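 Readout is luciferase luminescence, reflecting NPC1 promoter activation in stably transfected Huh7 cells after 24 h compound exposure at 37 °C in reduced-serum medium with 10% FBS.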
# ELG1 repair inh: inhibitors of ELG1-dependent DNA repair in HEK293T cells | 2.3% of 330,000 active | Potency, µM (highest dose often 46.1 µM), for the others: at the highest dose activity change, negative = inhibition, actives largely listed as inhibitors | HEK293T ELG1-luciferase reporter, luminescence, 16 h; DNA damage induced by 5-fluorouridine; further: on the % scale 0 is the no-effect control and ±100 the full control effect; nearly all actives have a fitted effect of over 55% in size
#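 5-Fluorouridine DNA damage + compound/DMSO, 2,000 cells/well, 16 h, 37 °C/5% CO2. ONE-Glo, 30 min RT, luminescence. Readout = decrease in reporter signal.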
# ELG1 genotoxic: inducers of genotoxicity in HEK293T ELG1-luciferase cells. HEK293T ELG1-luciferase reporter, luminescence, 16 h. Potency, µM (doses to about 46 µM), inactives show top-dose activity change, positive = activation, most hits filed as activators. 1.3% of 330,000 active; further: % of control where 0% means no effect; nearly all actives have a fitted effect of over 60% in size
#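 ELG1-luciferase HEK293T cells, 2,000/well; compound pinned in; 16 hr, 37 °C, 5% CO2; ONE-Glo, 30 min RT; luminescence on CCD imager.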
# FLuc modulator: firefly luciferase modulation, counter-screen for miR-21 project | P08659 | purified FLuc, Km substrates, luminescence inhibition | Potency, µM (series often up to 57.5 µM), without a hit: at the highest dose activity change, negative = inhibition, most hits filed as inhibitors | 6.9% of 360,000 active;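 further: plate controls were vehicle for no effect and reference inhibitor for full effect; nearly all actives have a fitted effect of over 55% in size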
# Target sequence (P08659 whole entry, looked up): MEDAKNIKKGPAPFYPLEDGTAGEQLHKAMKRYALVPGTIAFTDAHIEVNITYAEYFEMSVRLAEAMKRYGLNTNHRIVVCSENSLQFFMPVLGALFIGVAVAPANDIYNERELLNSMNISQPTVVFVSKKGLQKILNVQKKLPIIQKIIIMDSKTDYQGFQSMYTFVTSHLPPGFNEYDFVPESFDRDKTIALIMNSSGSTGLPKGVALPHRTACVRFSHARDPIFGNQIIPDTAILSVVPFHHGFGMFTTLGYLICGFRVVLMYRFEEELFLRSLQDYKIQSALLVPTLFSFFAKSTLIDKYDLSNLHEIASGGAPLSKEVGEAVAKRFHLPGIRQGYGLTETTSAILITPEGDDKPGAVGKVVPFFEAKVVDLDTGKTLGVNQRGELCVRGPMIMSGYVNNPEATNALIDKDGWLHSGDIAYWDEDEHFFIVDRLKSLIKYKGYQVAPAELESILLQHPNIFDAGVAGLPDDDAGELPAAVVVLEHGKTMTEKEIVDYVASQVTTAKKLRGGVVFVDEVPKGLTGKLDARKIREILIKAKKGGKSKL
#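 Biochemical qHTS of compounds, final roughly 60 µM downward over six points, against 10 nM purified firefly luciferase using Km concentrations of substrates (10 uM D-luciferin, 10 uM ATP) in Tris acetate pH 7.5 buffer; luminescence output.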
# SMN2 splice up: enhancers of SMN2 splice variant expression; HEK293 SMN2-luciferase splicing reporter, luminescence, 30-36 h; Potency, µM (doses to about 46.1 µM), for inactives: top-dose activity change, positive = activation, actives largely listed as activators; 2.8% of 210,000 active; AID 1458; further: % of control where 0% means no effect; nearly all actives have a fitted effect of over 55% in size
#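 HEK293 cells carry an SMN2 minigene-luciferase reporter in which exon 7 inclusion puts luciferase in frame. Cells were seeded at 2000 cells/well, attached for 10-12 hours, then exposed to compounds for 30-36 hours at 37C before ONE-Glo luminescence.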
# Starred values were filed as active, the others as inactive; u = inconclusive; x = no result shown; [ ] = another dose, or the depositor's remark. This is a sample that favours compounds with a hit; in the whole collection about 9.4% have one here. The call rests on the fitted dose curve; in most records, active means well fitted curve in the direction sought with a large enough effect; inconclusive means small, poorly fitted or top-dose-only effect, or another doubt; inactive means no such curve, though single readings can be large; an effect the other way counts as inactive or inconclusive. Potency means the concentration at half of the fitted maximal effect.
SMILES,Rab9 prom act,NPC1 prom act,ELG1 repair inh,ELG1 genotoxic,FLuc modulator,SMN2 splice up
O=[N+]([O-])CC(=Nc1ccc(Cl)cc1)N/N=C\c1oc(O)c2ccccc12,u,u,u,11%,12µM*,10%
CCC(=O)Nc1ccc(Br)cn1,-8%,-3%,4%,-3%,2%,x
Cc1cc(C)nc(-n2nc(C)c3c2N(Cc2ccccc2C)C(=O)CC3c2ccc(Cl)cc2)n1 (configuration not stated),x,x,x,x,-10%,x
O=C(O)c1cccc(CSc2nnc(COc3ccccc3)o2)c1,-1%,-4%,26%,-1%,u,u
Nc1[nH]n(-c2ccccc2)c(=O)c1N=Nc1ccc2c(c1)OCO2,3.2µM*,3.5µM*,u,u,2.4µM*,x
Cc1c(Cl)cccc1-n1ncc(C(=O)NC2CCCC2)c1C1CCN(C(=O)OC(C)(C)C)CC1,x,x,x,x,-1%,x
CCOc1ccc(C(=O)NCc2nnnn2-c2ccc(C)c(C)c2)cc1OCC,x,x,x,x,-3%,x
Cn1c(=O)[nH]c(=O)c2c1nc(SCC(N)=O)n2Cc1cccc(Br)c1,-8%,2%,u,21µM*,1%,x
Cc1c(CC(=O)NC(C)C)c(=O)oc2cc3c(cc12)CCC(C)(C)O3,3.2µM*,u,u,14%,u,x
COc1cc(-n2c(N)c(C(=O)NCc3ccco3)c3nc4ccccc4nc32)cc(OC)c1OC,-6%,-5%,-8%,10%,-1%,-28%
Cc1ccc(NC(=O)CCc2nnc3n(CC(C)C)c(=O)c4ccccc4n23)cc1C,x,x,x,x,3%,14%
COc1cccc(/C=C/C(=O)Nc2ccc3nc(N4CCN(C)CC4)cc(C)c3c2)c1OC,x,x,x,x,u,-56%
CCOc1cc(C2c3c(-c4cc(C)ccc4O)n[nH]c3C(=O)N2CCCOC(C)C)ccc1O (configuration not stated),x,x,x,x,-11%,0%
CCOc1ccc(/C=C/c2nc(C#N)c(Nc3ccc(OCC)cc3)o2)cc1,x,x,x,x,5%,7%
COC(=O)c1sccc1NC(=O)Nc1ccc(F)cc1,0%,1%,-19%,11%,8.5µM*,x
O=C(CSc1nc2ccccc2s1)CSc1nc2ccccc2s1,-4%,6%,7%,2%,-2%,19%
O=C(O)c1cc(C2CC2)nc2ccccc12,0%,-2%,15%,2%,2%,-2%
C[C@]12CCC(=O)C=C1CC[C@@H]1C2[C@@H](O)C[C@@]2(C)[C@H]1CC[C@]2(O)C(=O)CO (some centres not stated),x,x,x,x,x,-14%
COc1cc(NC(=O)CCCOc2cc(=O)n(C)c3ccccc23)cc(OC)c1OC,x,x,x,x,-6%,26%
O=C(c1cnn(C(=O)CN2CCCC2=O)c1)c1ccccc1O,-2%,-3%,-16%,-4%,0%,x
CCCCNC(=O)C1CCN(S(=O)(=O)c2c(C)noc2/C=C\c2ccc(OC)cc2)CC1,-2%,-2%,-1%,10%,1%,0%
Oc1ccc2ccccc2c1CNc1ccc(Br)cn1,1%,-3%,u,13%,24µM*,x
COC(=O)CCC(=O)c1oc2ccccc2c1N,-6%,0%,u,u,21µM*,-11%
COc1ccc(CN2C(=O)CS/C2=N/N=C/c2cccs2)cc1,11%,-16%,-12%,13%,17µM*,x
Cc1cccc(NC(=O)Cc2noc3ccccc23)c1,u,u,u,u,17µM*,13µM*
SMILES,Rab9 prom act,NPC1 prom act,ELG1 repair inh,ELG1 genotoxic,FLuc modulator,SMN2 splice up
Cc1cc2c(s1)c1c(n2C)C(=O)N(Cc2ccccc2F)C1,2%,0%,x,x,-8%,x
O=C(OC1CCS(=O)(=O)c2sccc21)c1ccccc1 (configuration not stated),-1%,1%,0%,-2%,-1%,-17%
CC1(C)CC(=O)c2sc(NC(=O)C3COc4ccccc4O3)nc2C1 (configuration not stated),u,25%,u,21µM*,u,13µM*
COc1ccc2[nH]c3c(NCc4ccco4)ncnc3c2c1,4µM*,u,u,9%,9.5µM*,2%
CCOC(=O)c1nn(-c2ccc(F)cc2)cc1O,u,u,u,u,u,-17%
COc1cc2nc(Nc3cccc(F)c3)nc(N)c2cc1OC,0%,0%,u,-6%,u,3%
O=C(NCCc1ccc(Cl)cc1)c1ccc(Br)s1,4.5µM*,4µM*,u,u,u,x
O=C(O)c1cc(-c2ccc(/C=N/Nc3ccc(Cl)cc3)o2)ccc1Cl,3%,14%,11%,0%,11µM*,0%
CC(C)N(C(=O)COC(=O)CCC(=O)c1cccs1)c1ccccc1,x,x,0%,0%,x,x
C[C@H](CO)N1C[C@H](C)[C@@H](CN(C)S(=O)(=O)c2ccc(F)cc2)Oc2ccc(NC(=O)Nc3ccccc3)cc2C1=O,x,x,23µM*,-6%,x,x
COCc1cc(=O)n2[nH]c(-c3ccccc3)cc2n1,22%,16%,u,u,19µM*,11%
Cc1cccc(C)c1NC(=O)CN(C)C(=O)c1cccc(NS(=O)(=O)c2ccccc2)c1,-4%,-1%,0%,2%,-2%,x
CCN1CCN(c2cc(C)c3cc(NC(=O)c4cc(OC)cc(OC)c4)ccc3n2)CC1,28%,26%,u,u,17µM*,15%
COC(=O)N[C@@H](c1cccc(C)c1)[C@@H](C)[N+](=O)[O-],x,x,x,x,x,1%
COc1cccc(C(=O)Nc2cccc(-c3ccc(N4CCOCC4)nn3)c2)c1OC,1.1µM*,3.5µM*,-17%,1%,0.38µM*,x
Cc1cccc(NC(=O)CCN2CCN(c3ccccc3F)CC2)c1,x,x,x,x,-5%,-9%
CCN(CC)S(=O)(=O)c1cccc(C(=O)OCC(=O)c2ccc3c(c2)OCCO3)c1,1%,-2%,-8%,-1%,0.54µM*,-38%
Cc1ccc(O)c(C(=O)c2cnn(C(=O)Cc3csc(C)n3)c2)c1,6%,0%,16µM*,-14%,-15%,0%
Cc1ccc(/C=N/c2sc3c(c2C#N)CCC3)s1,u,u,u,u,0.67µM*,7.1µM*
COc1cccc(C(=O)Nc2ccc(F)cc2F)c1,u,u,u,u,u,13µM*
COc1ccc(-c2nnc(NC(=O)c3ccc(S(=O)(=O)N4CCCc5ccccc54)cc3)o2)cc1,-4%,-1%,u,-8%,-2%,-92%
COc1cc(NC(=O)Cn2c(-c3ccccc3)cc(C(C)=O)c2C)cc(OC)c1,x,x,x,x,1%,x
